Data as given in the supplement of paper PMC11732987, “Enantioselective OTUD7B fragment discovery through chemoproteomics screening and high-throughput optimisation” (Communications Chemistry, 2025).

Columns and labels:
Experiment in all cases: log2 ratio of Biotin-Ahx-Ub-VS probe labelling (fragment/DMSO); higher = less target engagement (more negative = stronger competition), active = hit call of the paper (q ≤ 0.05, log2 ratio ≤ -1)
Settings in all cases: compound concentration: 200 uM; treatment time: 3 h
OTUD6B = biological target: T1, OTUD6B (UniProt Q8N6M0)
T1 sequence (whole entry): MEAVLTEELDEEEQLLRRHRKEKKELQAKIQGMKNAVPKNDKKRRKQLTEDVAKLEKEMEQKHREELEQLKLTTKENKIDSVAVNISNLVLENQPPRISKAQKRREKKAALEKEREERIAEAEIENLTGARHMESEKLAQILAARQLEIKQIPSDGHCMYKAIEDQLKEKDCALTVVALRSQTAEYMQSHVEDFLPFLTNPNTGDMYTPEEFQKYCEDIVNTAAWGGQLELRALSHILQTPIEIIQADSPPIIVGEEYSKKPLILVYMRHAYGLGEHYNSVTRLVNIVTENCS
Summary of the method: (§1)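 Average log2 ratios of fragment over vehicle were obtained by unpaired t-test from global-median-normalised Spectronaut label-free quantities. Proteins with ≥2 unique peptides were included. HEK293T lysate (495 µg per sample) was treated in triplicate with fragment at 200 µM or vehicle for 3 h, then with Biotin-Ahx-Ub-VS at 0.5 µM final for 1 h, and labelled DUBs were NeutrAvidin-enriched and run by diaPASEF LC-MS/MS.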

OTUD7B = biological target: T2, OTUD7B (UniProt Q6GQQ9)
T2 sequence (whole entry): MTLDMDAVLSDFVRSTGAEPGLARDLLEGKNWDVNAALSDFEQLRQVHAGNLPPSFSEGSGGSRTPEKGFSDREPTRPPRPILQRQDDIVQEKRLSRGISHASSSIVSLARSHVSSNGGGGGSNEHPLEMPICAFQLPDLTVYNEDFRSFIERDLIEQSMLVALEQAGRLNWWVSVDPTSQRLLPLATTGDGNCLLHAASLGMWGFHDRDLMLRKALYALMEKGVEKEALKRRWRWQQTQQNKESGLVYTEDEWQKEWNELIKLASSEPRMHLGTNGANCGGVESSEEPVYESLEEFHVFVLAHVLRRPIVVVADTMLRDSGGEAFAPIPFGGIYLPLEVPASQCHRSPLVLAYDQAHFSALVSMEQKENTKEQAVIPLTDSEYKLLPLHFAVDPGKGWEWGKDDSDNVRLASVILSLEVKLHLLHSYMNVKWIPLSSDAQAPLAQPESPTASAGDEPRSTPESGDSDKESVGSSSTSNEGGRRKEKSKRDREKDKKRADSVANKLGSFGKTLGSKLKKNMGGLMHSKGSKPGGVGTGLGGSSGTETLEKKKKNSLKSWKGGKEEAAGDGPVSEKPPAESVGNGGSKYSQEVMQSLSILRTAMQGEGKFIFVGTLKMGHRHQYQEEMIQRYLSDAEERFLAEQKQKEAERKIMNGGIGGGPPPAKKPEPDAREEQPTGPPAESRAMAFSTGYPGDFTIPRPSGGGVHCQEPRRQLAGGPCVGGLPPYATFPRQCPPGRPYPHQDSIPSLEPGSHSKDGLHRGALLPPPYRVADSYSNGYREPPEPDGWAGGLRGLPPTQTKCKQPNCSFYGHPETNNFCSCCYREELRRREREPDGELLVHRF
Summary of the method: as §1

PRPF8 = PRPF8 (UniProt Q6P2Q9)
Summary of the method: as §1

PSMD7 = biological target: T3, PSMD7 (UniProt P51665)
T3 sequence (whole entry): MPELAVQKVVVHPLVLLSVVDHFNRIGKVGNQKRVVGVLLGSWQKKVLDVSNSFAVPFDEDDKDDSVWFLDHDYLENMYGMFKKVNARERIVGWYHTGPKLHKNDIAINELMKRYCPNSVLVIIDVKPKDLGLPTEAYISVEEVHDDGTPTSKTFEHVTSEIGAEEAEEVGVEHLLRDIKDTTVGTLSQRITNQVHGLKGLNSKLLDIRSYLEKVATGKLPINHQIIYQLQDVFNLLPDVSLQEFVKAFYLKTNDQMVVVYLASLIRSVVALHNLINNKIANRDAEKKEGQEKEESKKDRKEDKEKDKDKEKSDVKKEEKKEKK
Summary of the method: as §1

UCHL1 = UCHL1 (UniProt P09936)
Summary of the method: as §1

UCHL3 = biological target: T4, UCHL3 (UniProt P15374)
T4 sequence (whole entry): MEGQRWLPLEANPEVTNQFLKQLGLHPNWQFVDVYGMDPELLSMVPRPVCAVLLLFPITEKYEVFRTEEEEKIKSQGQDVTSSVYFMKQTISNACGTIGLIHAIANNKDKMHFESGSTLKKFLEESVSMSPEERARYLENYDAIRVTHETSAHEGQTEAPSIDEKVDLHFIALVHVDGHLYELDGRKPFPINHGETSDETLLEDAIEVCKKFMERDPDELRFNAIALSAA
Summary of the method: as §1

UCHL5 = biological target: T5, UCHL5 (UniProt Q9Y5K5)
T5 sequence (whole entry): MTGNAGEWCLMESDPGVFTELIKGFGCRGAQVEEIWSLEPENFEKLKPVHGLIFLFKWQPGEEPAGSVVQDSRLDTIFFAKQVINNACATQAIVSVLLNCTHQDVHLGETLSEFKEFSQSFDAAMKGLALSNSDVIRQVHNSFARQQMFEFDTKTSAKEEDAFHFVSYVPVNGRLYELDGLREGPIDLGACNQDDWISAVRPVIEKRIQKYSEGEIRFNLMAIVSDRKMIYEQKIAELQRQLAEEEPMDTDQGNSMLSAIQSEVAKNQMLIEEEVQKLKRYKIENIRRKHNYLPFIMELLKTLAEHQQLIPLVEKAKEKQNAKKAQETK
Summary of the method: as §1

USP10 = USP10 (UniProt Q14694)
Summary of the method: as §1

USP15 = biological target: T6, USP15 (UniProt Q9Y4E8)
T6 sequence (whole entry): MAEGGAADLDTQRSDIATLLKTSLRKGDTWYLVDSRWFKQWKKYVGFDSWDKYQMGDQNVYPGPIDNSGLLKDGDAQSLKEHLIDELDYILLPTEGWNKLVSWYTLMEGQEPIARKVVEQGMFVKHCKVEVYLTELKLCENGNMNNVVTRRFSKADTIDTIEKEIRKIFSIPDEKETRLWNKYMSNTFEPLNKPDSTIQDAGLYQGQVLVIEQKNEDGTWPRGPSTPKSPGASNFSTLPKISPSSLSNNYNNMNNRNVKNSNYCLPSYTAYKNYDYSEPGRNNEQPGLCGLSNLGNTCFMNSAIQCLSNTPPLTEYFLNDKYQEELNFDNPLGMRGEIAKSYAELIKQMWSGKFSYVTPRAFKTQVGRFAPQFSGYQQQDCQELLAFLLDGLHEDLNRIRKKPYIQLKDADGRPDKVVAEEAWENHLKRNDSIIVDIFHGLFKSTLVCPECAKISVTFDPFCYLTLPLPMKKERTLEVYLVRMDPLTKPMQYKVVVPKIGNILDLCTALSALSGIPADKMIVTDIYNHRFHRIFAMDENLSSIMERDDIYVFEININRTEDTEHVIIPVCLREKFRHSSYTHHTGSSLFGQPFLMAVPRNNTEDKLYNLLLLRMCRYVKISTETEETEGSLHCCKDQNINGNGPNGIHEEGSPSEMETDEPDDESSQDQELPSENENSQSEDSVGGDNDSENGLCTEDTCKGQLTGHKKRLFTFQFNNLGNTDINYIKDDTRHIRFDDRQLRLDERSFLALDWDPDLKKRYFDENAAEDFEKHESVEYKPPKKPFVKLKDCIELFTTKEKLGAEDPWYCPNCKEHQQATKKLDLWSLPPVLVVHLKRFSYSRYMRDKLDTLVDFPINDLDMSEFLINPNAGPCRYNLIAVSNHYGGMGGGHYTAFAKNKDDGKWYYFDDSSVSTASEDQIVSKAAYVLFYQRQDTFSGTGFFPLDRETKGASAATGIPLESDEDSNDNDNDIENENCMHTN
Summary of the method: as §1

USP16 = USP16 (UniProt Q9Y5T5)
Summary of the method: as §1

Measured: log2 ratio of Biotin-Ahx-Ub-VS probe labelling

Sequence of UCHL1 (P09936 whole entry, looked up): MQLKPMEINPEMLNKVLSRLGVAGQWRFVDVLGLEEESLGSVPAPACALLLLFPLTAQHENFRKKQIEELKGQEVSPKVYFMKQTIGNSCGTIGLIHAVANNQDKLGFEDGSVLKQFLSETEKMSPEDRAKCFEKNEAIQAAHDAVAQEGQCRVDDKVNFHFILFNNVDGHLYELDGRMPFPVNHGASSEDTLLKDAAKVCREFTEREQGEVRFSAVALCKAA
Sequence of USP10 (Q14694 whole entry): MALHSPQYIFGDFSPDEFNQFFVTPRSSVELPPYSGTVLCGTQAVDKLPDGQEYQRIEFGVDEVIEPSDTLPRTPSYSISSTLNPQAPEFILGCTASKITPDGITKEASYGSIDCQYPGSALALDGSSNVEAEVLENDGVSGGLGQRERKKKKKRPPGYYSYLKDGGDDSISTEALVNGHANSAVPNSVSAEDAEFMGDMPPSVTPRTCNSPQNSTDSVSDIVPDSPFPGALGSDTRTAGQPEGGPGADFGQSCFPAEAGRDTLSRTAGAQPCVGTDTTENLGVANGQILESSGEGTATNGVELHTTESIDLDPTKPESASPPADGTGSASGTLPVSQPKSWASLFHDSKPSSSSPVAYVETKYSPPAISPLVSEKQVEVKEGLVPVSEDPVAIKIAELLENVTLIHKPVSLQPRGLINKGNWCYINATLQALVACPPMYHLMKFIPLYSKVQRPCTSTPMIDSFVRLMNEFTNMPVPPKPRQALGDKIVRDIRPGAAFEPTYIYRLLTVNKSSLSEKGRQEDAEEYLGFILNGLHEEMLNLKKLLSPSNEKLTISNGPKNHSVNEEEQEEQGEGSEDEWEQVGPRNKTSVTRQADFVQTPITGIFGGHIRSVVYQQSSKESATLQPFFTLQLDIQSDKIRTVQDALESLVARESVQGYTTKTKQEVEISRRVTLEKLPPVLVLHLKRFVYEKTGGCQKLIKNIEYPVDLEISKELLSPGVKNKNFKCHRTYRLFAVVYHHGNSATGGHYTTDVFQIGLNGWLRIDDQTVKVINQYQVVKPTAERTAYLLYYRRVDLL
Sequence of USP16 (Q9Y5T5 whole entry, looked up): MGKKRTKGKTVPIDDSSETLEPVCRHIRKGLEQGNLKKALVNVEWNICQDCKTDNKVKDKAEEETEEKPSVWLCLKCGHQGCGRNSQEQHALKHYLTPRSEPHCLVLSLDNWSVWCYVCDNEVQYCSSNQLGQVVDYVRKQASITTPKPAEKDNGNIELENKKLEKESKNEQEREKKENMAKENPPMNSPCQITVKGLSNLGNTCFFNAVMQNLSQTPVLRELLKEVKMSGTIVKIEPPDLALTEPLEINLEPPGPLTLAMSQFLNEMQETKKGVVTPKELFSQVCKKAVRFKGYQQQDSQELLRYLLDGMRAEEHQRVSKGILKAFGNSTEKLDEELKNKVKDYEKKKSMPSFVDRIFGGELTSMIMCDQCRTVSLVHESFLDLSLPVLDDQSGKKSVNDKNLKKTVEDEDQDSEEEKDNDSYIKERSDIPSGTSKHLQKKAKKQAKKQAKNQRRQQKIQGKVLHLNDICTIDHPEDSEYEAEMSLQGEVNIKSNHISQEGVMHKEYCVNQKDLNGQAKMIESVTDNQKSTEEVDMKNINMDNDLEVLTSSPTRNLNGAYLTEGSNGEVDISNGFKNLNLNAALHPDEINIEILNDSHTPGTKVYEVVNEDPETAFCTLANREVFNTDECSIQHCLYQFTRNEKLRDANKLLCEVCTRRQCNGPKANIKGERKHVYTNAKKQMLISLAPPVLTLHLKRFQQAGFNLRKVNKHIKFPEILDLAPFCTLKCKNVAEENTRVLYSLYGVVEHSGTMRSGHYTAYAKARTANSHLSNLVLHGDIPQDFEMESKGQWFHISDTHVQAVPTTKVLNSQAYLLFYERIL

Cl.O=C(CN1CCN(C(=O)CCl)CC1)Nc1ccc(F)cc1
active: UCHL1 -1.2
inactive: OTUD6B 0.226 | OTUD7B 0.0571 | PRPF8 0.0678 | PSMD7 0.149 | UCHL3 0.501 | UCHL5 -0.0699 | USP10 -0.0791 | USP15 -0.113 | USP16 0.138
